Test results as given in PubChem BioAssay (NCATS).
A number with no mark means an inactive call. Records with an inconclusive call do not appear. Activity calls are given as the source filed them. Unless noted, the call rests on the fitted dose curve; in most records, active means well fitted curve in either direction with a large enough effect (not every such curve was filed as active); inconclusive means small, poorly fitted or top-dose-only effect, or another doubt; inactive means flat fitted curve, though single readings scatter.

Columns and labels:
[1] = target: Lysosomal acid glucosylceramidase (Homo sapiens) (UniProt P04062); experiment: Glucocerebrosidase-p2 (AID 348; in the data active means potency below about 10 µM; further: potency means the concentration at half of the fitted maximal effect); settings: purified GBA, blue fluorogenic substrate, 40 min
Lysosomal acid glucosylceramidase (Homo sapiens), sequence (P04062 whole entry, looked up): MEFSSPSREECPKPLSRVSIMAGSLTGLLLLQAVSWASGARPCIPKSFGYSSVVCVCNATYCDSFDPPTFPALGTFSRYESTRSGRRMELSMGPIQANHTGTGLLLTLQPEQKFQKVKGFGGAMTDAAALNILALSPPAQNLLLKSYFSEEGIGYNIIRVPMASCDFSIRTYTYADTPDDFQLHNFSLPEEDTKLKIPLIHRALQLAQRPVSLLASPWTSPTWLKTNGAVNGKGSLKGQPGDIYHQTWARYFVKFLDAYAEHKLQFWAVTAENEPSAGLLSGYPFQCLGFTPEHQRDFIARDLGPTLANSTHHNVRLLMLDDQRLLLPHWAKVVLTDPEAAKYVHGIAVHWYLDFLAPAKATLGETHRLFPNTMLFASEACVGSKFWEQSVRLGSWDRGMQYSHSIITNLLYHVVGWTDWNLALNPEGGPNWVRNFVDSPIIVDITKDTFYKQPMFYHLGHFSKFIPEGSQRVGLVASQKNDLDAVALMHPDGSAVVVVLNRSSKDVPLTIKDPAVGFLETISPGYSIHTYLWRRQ
Summary of the method: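 Normal human glucocerebrosidase (0.2 nM) with blue fluorogenic substrate (80 uM final) in citrate/phosphate pH 5.9 with 10mM sodium taurocholate, 0.01% tween-20; 40 min RT, NaOH/glycine stop; fluorescence Ex 365/Em 440; AC50 from a titration from 0.6 nM upwards.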

[2] = AP1 Signaling Pathway (AID 357); settings: ME-180 AP-1-bla reporter, EGF-induced, beta-lactamase ratio, 5 h; at 7.69 µM (top of the series) unless noted;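 further: ME-180 reporter cells stimulated with EGF at its EC50 level; on the % scale 0 is the no-effect control and ±100 the full control effect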
Summary of the method: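 Cells are seeded overnight, exposed to compound titrations and an EC50 level of EGF for 5 hours at 37 °C, then loaded with CCF4 dye for 2.5 hours. Beta-lactamase activity under the AP-1 element is read as a blue/green ratio.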

[3] = target: Cytochrome P450 1A2 (Homo sapiens) (UniProt P05177); experiment: p450-cyp1a2 (AID 410; calls by dose curve; further: potency means the concentration at half of the fitted maximal effect); settings: recombinant CYP1A2, luciferin-ME demethylation, luminescence; series mostly up to 57 µM
Cytochrome P450 1A2 (Homo sapiens), sequence (P05177 whole entry, looked up): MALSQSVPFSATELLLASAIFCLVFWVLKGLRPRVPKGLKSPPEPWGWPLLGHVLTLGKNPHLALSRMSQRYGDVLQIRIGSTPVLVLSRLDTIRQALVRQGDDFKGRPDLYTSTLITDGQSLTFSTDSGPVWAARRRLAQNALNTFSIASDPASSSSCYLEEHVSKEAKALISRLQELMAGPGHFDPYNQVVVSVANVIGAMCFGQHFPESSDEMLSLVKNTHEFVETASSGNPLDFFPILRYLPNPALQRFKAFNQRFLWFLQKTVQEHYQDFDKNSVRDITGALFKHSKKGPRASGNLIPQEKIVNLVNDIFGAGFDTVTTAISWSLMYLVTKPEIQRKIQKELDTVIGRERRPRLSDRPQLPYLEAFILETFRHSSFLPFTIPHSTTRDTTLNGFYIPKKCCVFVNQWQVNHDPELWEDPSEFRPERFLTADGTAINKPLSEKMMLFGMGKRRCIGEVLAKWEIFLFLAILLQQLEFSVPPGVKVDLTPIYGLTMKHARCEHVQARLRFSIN
Summary of the method: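 Read-out is luminescence from luciferin produced by CYP1A2 demethylation of Luciferin-ME (100uM, at Km). Detection reagent stopped the 60 min NADPH-dependent reaction; signals were normalized to 57 uM furafylline.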

[4] = NFAT Signaling Pathway (AID 444); settings: Jurkat NFAT-bla M1, carbachol, beta-lactamase ratio, 5 h; at 7.69 µM (top of the series) unless noted;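 further: carbachol stimulus at about its EC50 of 1 µM final; on the % scale 0 is the no-effect control and ±100 the full control effect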
Summary of the method: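 Read-out: CCF4 FRET ratio (460 nm/530 nm) after 1 h RT dye loading, used for %activity and AC50 from titration series. Cells: Jurkat NFAT-β-lactamase/M1 line, treated with compound plus 1 uM carbachol for 5 h, 37 °C.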

[5] = Stat Signaling Pathway (AID 446); settings: ME-180 (cervical carcinoma) SIE beta-lactamase reporter, IL-6 stimulated, 5 h; at 7.69 µM (top of the series) unless noted;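 further: ME-180 cervical cancer cells given 40 pM IL-6 alongside compound; SIE-controlled beta-lactamase reporter measured as 460/530 nm FRET emission ratio; on the % scale 0 is the no-effect control and ±100 the full control effect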
Summary of the method: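 Emission at 460 and 530 nm (excitation 405 nm) reports SIE-controlled beta-lactamase in ME-180 cells. Cells received compound with 40 pM IL-6 for 5 hrs at 37 C; data scaled between 300 pM IL-6 and 125 nM JAK-inhibitor controls.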

[6] = target: Glucocorticoid receptor (Homo sapiens) (UniProt P04150); experiment: GR-GFP Redistribution (AID 450;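 active means compounds whose dose series gives a full or clear partial fitted curve of increased nuclear translocation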; further: potency means the concentration at half of the fitted maximal effect); settings: U2OS GR-GFP nuclear translocation, laser cytometry, 2 h
Glucocorticoid receptor (Homo sapiens), sequence (P04150 whole entry, looked up, the tested form may be a part): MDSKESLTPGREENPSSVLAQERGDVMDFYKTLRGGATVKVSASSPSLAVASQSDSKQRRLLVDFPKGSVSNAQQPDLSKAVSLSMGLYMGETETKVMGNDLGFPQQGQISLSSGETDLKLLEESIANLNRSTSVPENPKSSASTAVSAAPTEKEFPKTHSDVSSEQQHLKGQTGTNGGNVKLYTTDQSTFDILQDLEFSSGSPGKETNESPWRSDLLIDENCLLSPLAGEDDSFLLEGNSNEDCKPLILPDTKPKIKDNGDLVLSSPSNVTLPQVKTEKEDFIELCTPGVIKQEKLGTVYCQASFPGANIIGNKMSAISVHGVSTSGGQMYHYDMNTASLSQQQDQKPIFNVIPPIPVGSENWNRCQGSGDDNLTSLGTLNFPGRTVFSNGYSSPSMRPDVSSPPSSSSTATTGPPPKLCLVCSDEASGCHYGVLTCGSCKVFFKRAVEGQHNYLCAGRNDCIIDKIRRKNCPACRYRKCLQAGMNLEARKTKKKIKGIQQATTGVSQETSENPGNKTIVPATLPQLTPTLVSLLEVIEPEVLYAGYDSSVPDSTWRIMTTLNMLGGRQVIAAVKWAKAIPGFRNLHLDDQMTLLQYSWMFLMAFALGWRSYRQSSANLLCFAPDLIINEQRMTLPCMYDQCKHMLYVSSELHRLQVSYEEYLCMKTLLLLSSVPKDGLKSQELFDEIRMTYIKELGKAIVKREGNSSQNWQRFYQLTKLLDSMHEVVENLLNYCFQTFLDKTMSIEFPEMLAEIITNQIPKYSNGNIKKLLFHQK

[7] = target: Glucocorticoid receptor (Homo sapiens) (UniProt P04150); experiment: GR-EFC Redistribution (AID 451; calls by dose curve; further: potency means the concentration at half of the fitted maximal effect); settings: CHO-K1 GR-EFC translocation, beta-gal luminescence, 2 h
Summary of the method: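 Translocation of GR-ED fusion to nuclear EA restores b-gal, read by luminescence after 1 h room-temperature detection. Engineered CHO-K1 biosensor cells, 1,000/well, exposed 2 h at 37 C to titrations up to 46 uM final.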

[8] = target: Mitogen-activated protein kinase 10 (Mus musculus) (UniProt Q61831); experiment: JNK3 AlphaScreen Assay (AID 530); settings: JNK3 lysate, c-Jun phosphorylation; series mostly up to 57.1 µM;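 further: kinase came from lysate of stimulated human HepG2 cells; signal reports phosphorylation of biotinylated GST-cJun 1-79 at Ser73 with 10 µM ATP; on the % scale 0 is the no-effect control and ±100 the full control effect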
Summary of the method: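 Kinase buffer: 20 mM Tris-HCl pH 7.6, 10 mM MgCl2, 1 mM DTT, 0.1 mM Na3VO4, 0.01% Tween-20; ATP 10 uM. Substrate biotin-GST-cJun(1-79), enzyme from activated HepG2 lysates. Detection by Ser73 phospho-antibody AlphaScreen.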

[9] = target: 3',5'-cyclic-AMP phosphodiesterase 4B (Homo sapiens) (UniProt Q07343); experiment: qHTS Assay for Inhibitors of PDE-IV (AID 607; active means well fitted activation curve with a large enough effect in the main read-out, with a control signal flat, not every such curve was filed as active; further: % of control where 0% means no effect); settings: HEK293 ACTOne CNG channel cells, membrane potential fluorescence; series mostly up to 22.9 µM
3',5'-cyclic-AMP phosphodiesterase 4B (Homo sapiens), sequence (Q07343 whole entry, looked up): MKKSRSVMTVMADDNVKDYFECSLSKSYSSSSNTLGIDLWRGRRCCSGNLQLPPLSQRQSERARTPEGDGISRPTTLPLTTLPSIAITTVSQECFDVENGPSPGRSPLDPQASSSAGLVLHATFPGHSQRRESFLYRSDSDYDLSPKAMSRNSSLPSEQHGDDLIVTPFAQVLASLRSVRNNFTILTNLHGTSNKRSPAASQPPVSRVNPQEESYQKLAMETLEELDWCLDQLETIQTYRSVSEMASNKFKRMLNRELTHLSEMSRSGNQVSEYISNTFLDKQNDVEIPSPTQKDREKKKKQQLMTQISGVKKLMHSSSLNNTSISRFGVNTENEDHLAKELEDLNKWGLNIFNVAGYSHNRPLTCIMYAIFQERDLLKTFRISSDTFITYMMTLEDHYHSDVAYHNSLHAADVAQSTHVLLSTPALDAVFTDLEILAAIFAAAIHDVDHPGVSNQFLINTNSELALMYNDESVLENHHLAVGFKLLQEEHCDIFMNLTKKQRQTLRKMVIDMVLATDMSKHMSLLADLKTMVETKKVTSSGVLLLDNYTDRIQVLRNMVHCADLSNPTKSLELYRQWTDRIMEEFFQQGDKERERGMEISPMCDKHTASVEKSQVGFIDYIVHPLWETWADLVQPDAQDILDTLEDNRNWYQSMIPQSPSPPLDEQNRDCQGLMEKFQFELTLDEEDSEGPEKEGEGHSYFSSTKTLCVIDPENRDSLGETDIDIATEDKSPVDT
Summary of the method: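 The readout is membrane depolarisation from a cAMP-sensing CNG channel, detected with a potential dye at ex 535/em 590. Cells were HEK293-derived (endogenous PDE-IV) at 1000 cells/well, titrated up to 22.9 uM final.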

[10] = Primary qHTS for small molecule stabilizers of the endoplasmic reticulum resident proteome: Secreted ER Calcium Modulated Protein (SERCaMP) assay (AID 1508630; active means well fitted curve in the direction sought with a large enough effect; an effect the other way counts as inactive or inconclusive; further: on the % scale 0 is the no-effect control and ±100 the full control effect); settings: SH-SY5Y GLuc-SERCaMP (Gaussia luciferase released on ER calcium loss) secretion, thapsigargin, luminescence; series mostly up to 38.4 µM
Summary of the method: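 The SH-SY5Y reporter protocol was run at 3 concentrations up to 38.3 uM (primary) or 11 concentrations (follow-up): 16 h compound, 100 nM thapsigargin for 4 h, then extracellular luciferase luminescence.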

[11] = target: Cytochrome P450 3A4 (Homo sapiens) (UniProt P08684); experiment: qHTS Assay for Activators of Cytochrome P450 3A4 (AID 885; active means well fitted curve in the direction sought with a large enough effect; an effect the other way counts as inactive or inconclusive; further: nearly all actives have a fitted effect of over 65% in size); settings: recombinant CYP3A4, Luciferin-PPXE luminescence, 60 min; series mostly up to 57.1 µM
Cytochrome P450 3A4 (Homo sapiens), sequence (P08684 whole entry, looked up): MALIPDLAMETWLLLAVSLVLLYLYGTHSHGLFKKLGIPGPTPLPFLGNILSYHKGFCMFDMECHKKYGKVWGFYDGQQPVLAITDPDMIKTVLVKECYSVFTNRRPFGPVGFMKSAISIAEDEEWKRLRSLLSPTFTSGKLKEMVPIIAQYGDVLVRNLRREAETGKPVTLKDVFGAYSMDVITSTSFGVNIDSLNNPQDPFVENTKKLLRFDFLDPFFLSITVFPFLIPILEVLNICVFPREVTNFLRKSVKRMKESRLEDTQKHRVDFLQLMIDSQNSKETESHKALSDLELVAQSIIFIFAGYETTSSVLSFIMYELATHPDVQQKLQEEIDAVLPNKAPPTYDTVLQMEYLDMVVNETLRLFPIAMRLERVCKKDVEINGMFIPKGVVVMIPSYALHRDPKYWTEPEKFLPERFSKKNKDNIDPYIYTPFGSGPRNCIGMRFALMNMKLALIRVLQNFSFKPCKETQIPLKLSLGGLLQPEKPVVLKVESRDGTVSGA
Summary of the method: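 Activators are scored by enhanced luminescence from CYP3A4 conversion of luciferin-PPXE (25uM, equal to KM) to luciferin, after 60 min at RT with an NADPH-regenerating system.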

[12] = target: Cytochrome P450 2C19 (Homo sapiens) (UniProt P33261); experiment: qHTS Assay for Inhibitors and Substrates of Cytochrome P450 2C19 (AID 899; active means well fitted curve in the direction sought with a large enough effect; an effect the other way counts as inactive or inconclusive; further: potency means the concentration at half of the fitted maximal effect; nearly all actives have a fitted effect of over 60% in size); settings: recombinant CYP2C19, luciferin-H EGE luminescence; series mostly up to 57.1 µM
Cytochrome P450 2C19 (Homo sapiens), sequence (P33261 whole entry, looked up): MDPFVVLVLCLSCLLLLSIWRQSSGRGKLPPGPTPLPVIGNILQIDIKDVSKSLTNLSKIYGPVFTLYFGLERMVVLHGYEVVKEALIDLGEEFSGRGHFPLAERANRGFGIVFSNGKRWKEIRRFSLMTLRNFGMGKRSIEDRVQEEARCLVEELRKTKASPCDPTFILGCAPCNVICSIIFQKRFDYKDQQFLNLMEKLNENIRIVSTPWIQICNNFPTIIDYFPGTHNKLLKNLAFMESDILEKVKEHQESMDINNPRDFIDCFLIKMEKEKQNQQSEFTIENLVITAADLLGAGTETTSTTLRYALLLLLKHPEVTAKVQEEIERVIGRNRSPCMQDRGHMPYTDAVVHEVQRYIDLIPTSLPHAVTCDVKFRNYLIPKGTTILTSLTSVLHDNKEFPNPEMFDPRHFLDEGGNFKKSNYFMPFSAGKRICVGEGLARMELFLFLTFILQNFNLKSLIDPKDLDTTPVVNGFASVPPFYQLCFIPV
Summary of the method: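 Reactions contain 5nM enzyme, 10uM Luciferin-H EGE (KM) and 50mM KPO4; compound preincubates 10 min at 37C, NADPH regeneration starts turnover for 60 min. Luminescence after detection reagent gives activity.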

[13] = target: Ubiquitin carboxyl-terminal hydrolase 1 (Homo sapiens) (UniProt O94782); experiment: Inhibitors of USP1/UAF1: Pilot qHTS (AID 504865; active means well fitted curve in the direction sought with a large enough effect; an effect the other way counts as inactive or inconclusive; further: nearly all actives have a fitted effect of over 35% in size; further: potency means the concentration at half of the fitted maximal effect); settings: purified USP1/UAF1, Ub-rhodamine cleavage fluorescence; series mostly up to 54.9 µM
Ubiquitin carboxyl-terminal hydrolase 1 (Homo sapiens), sequence (O94782 whole entry, looked up): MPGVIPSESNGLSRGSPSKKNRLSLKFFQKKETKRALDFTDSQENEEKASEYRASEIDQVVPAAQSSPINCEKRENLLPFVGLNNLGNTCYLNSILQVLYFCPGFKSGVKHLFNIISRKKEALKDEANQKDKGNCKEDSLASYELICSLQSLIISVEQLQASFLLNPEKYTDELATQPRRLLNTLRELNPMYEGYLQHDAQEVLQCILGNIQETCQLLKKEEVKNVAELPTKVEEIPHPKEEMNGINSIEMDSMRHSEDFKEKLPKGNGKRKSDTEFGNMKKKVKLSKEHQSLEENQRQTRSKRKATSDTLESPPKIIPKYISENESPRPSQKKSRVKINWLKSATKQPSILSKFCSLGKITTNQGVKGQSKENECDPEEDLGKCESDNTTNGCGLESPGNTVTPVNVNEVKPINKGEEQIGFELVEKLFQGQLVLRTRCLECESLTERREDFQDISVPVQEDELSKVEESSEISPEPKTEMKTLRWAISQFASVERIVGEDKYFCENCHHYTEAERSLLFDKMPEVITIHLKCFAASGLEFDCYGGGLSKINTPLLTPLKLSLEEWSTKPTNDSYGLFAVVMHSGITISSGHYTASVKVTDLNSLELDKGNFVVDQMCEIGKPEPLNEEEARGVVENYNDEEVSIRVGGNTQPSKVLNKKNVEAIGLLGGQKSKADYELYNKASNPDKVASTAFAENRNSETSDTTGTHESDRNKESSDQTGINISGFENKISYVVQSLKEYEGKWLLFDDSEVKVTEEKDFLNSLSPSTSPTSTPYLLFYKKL
Summary of the method: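 USP1/UAF1 complex (1nM) preincubated with compound 15 min at room temperature, then Ub-Rho substrate (150nM final) added. Fluorescence read kinetically at 480/540 nm, 6 reads every 60 seconds. Buffer: 50mM HEPES pH 7.8, 0.5mM EDTA, 0.1 mg/ml BSA, 1mM TCEP, 0.01% Tween-20.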

[14] = Confirmation and Secondary Assay for Modulators of Hemoglobin Beta Chain Splicing at IVS2 654 locus (AID 910; active means well fitted curve in the direction sought with a large enough effect; an effect the other way counts as inactive or inconclusive;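 further: HeLa cells stably carrying EGFP split by mutant beta-globin IVS2-654 intron; per-well total GFP intensity by laser scanning cytometry after 2-day treatment; % of control where 0% means no effect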); settings: HeLa EGFP-654 splicing reporter, GFP fluorescence, 48 h; series mostly up to 38.3 µM
Summary of the method: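 Readout: per-well total peak green fluorescence (488 nm ex, 500–520 nm em) from objects 5–250 µm, reflecting correct splicing of an EGFP-654 reporter. Compounds were applied for 2 days at 37 °C to overnight-plated HeLa EGFP-654 cells; controls were DMSO and 500 nM IVS2-654 PNA.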

[15] = Confirmation and Secondary Assay for Modulators of Hemoglobin Beta Chain Splicing at IVS2 705 locus (AID 930; active means well fitted curve in the direction sought with a large enough effect; an effect the other way counts as inactive or inconclusive;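 further: HeLa cells stably expressing the EGFP-705 splicing reporter; GFP fluorescence per well restored by corrected splicing of the IVS2-705 intron in EGFP; % of control where 0% means no effect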); settings: HeLa EGFP-705 splicing reporter, GFP fluorescence, 48 h; series mostly up to 38.3 µM
Summary of the method: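 Stable HeLa line with EGFP disrupted by mutant beta-globin intron 2 (705). Overnight attachment, then 2 days of compound at 37C, 5% CO2. Signal: peak GFP intensity summed over objects 5-250 µm.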

[16] = target: Cytochrome P450 3A4 (Homo sapiens) (UniProt P08684); experiment: qHTS Assay for Inhibitors and Substrates of Cytochrome P450 3A4 (AID 884; active means well fitted curve in the direction sought with a large enough effect; an effect the other way counts as inactive or inconclusive; further: potency means the concentration at half of the fitted maximal effect; nearly all actives have a fitted effect of over 50% in size); settings: recombinant CYP3A4, Luciferin-PPXE luminescence; series mostly up to 57.1 µM
Summary of the method: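 Luminescent readout of luciferin produced by CYP3A4 (20 nM) dealkylation of Luciferin-PPXE, 25 uM (its KM). NADPH-driven reaction ran 60 min at RT after 10 min compound preincubation; data scaled to 57 uM ketoconazole as 100% inhibition.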

[17] = target: Dual specificity protein kinase CLK4 (Homo sapiens) (UniProt Q9HAZ1); experiment: qHTS Assay for Inhibitors of CDC-like Kinase 4 (ADP-FP Assay) (AID 1795; active means well fitted curve in the direction sought with a large enough effect; an effect the other way counts as inactive or inconclusive; further: nearly all actives have a fitted effect of over 60% in size; further: potency means the concentration at half of the fitted maximal effect); settings: Transcreener ADP fluorescence polarization; series mostly up to 50 µM
Dual specificity protein kinase CLK4 (Homo sapiens), sequence (Q9HAZ1 whole entry, looked up): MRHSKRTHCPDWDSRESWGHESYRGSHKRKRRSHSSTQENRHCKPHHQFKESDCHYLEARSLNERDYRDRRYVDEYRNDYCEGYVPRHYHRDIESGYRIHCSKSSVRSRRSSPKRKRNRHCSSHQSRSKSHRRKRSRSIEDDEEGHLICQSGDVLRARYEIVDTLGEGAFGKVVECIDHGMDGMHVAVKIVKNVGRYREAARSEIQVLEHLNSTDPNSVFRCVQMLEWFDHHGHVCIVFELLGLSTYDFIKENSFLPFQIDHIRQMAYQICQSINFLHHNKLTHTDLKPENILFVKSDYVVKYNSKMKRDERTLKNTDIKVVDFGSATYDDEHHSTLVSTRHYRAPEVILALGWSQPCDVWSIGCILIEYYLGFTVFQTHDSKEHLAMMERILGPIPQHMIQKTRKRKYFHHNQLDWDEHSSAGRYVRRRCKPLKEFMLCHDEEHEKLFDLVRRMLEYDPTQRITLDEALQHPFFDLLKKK
Summary of the method: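 Recombinant human Clk4 (6.25 nM) phosphorylated RS repeat peptide (100 uM) with 1 uM ATP in Tris pH 7.5/MgCl2/EGTA/DTT/Triton buffer for one hour. ADP was quantified by Transcreener competitive fluorescence polarization against an ADP calibration curve.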

| Structure (SMILES) | Potency [1] | activity change, negative = inhibition [2] | Potency [3] | activity change, negative = inhibition [4] | activity, negative = inhibition [5] | Potency [6] | Potency [7] | Potency [8] | Potency [9] | outcome [10] | Potency [11] | Potency [12] | Potency [13] | Potency [14] | outcome [15] | Potency [16] | Potency [17] |
| --- | --- | --- | --- | --- | --- | --- | --- | --- | --- | --- | --- | --- | --- | --- | --- | --- | --- |
| Cn1c(=O)c(-c2ccc(F)cc2)nc2cnc(Oc3ccccc3)nc21 | > 11.4 µM | 14.3% | 0.316 µM (active) | 5.5% | -0.989% | > 9.22 µM | > 46 µM | inactive | inactive | inactive |  |  |  |  |  |  |  |
| O=c1c(-c2ccccc2)nc2cncnc2n1Cc1ccccc1Cl | > 11.4 µM | 1.43% | 2 µM (active) | -6.41% | 5.03% | > 9.22 µM | > 46 µM | inactive |  | inactive |  |  |  |  |  |  |  |
| N#Cc1cccc(-c2nc(NCc3ccccc3)c3ccccc3n2)c1 | > 11.4 µM | -14.6% | 0.398 µM (active) | -13.5% | -8.06% | > 46 µM | > 46 µM | inactive |  | inactive | inactive | 6.31 µM (active) | 15.8 µM (active) |  |  |  |  |
| Cc1ccccc1-c1nccc(-n2ccnc2)n1 | > 11.4 µM | 5.77% | 0.0794 µM (active) | -8.66% | 12.8% | > 46 µM | > 46 µM | inactive | inactive | inactive | inactive |  | inactive | inactive | inactive |  |  |
| N#Cc1cccc(-c2cc(-n3ccnc3)ncn2)c1 | > 11.4 µM | 0.101% | 0.126 µM (active) | 4.55% | 10.7% | > 46 µM | > 46 µM | inactive | inactive | inactive | inactive | 0.158 µM (active) | inactive | inactive | inactive | 0.398 µM (active) |  |
| COc1ccccc1-c1nc(NCc2cccs2)c2ccccc2n1 | > 11.4 µM |  | 0.631 µM (active) | -14.6% |  | > 46 µM | > 46 µM | inactive |  | inactive | inactive |  | 15.8 µM (active) |  |  |  | inactive |
| CN(C)C(=O)c1ccc(-c2ccc3ncnc(N(C)Cc4ccco4)c3c2)cc1 | > 11.4 µM |  |  | 8.43% | -9.98% | > 46 µM | > 46 µM | inactive |  | inactive |  |  | inactive |  |  |  | 7.08 µM (active) |
